CatL block – inhibitors of human cathepsin L, biochemical | Procathepsin L (Homo sapiens), P07711 | 58,000 compounds, 0.17% hits | purified cathepsin L, fluorogenic substrate, fluorescence | inhibition, %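 (tested at 10 µM)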 | AID 460, 2006; in the data active = inhibition above about 45%;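 note: 0% = enzyme with no compound and 100% = no enzyme blank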
Target sequence (P07711 114-288 limits assumed): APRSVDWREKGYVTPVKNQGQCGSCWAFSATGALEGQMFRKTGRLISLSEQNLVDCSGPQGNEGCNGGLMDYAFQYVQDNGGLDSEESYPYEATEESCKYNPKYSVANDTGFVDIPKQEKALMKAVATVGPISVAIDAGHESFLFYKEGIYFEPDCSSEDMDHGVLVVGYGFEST
Target sequence (P07711 292-333 limits assumed): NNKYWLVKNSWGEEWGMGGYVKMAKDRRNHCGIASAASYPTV
CatB mixtures – cathepsin B inhibitors from pooled compounds, primary screen, biochemical, compound mixtures, AMC fluorescence. AID 488, 2006. 62,000 compounds, 0.06% hits. P07858. inhibition, %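 (ten-compound pools at 5 µM per compound and 50 µM total)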. Purified cathepsin B, AMC dipeptide fluorescence; in the data active = inhibition above about 22%, passing the limit was not always enough; inconclusive = no clear call, values can overlap the other calls;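 note: 0% = enzyme without compound and 100% = no enzyme blank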
CatB block – human cathepsin B inhibitors, primary screen, biochemical, fluorogenic substrate; purified cathepsin B, fluorescence; P07858; 63,000 compounds, 0.1% hits; inhibition, %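 (tested at 10 µM)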; in the data active = inhibition above about 21%;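 note: 0% = enzyme with no compound and 100% = no enzyme blank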
E coli RNAP – E. coli RNAP inhibitors, biochemical; DNA-directed RNA polymerase subunit beta (Escherichia coli (strain K12)), P0A8V2; E. coli RNA polymerase, fluorescence transcription assay; inhibition, %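 (tested at 10 µM)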; 62,000 compounds, 0.2% hits; in the data active = inhibition above about 20%;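 note: 0% = enzyme without compound and 100% = no enzyme blank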
BAP1 inh – inhibitors of BAP1 deubiquitinase, primary screen, biochemical, Ub-AMC fluorescence, kinetic; calls only at 20 µM; recombinant BAP1, Ub-AMC hydrolysis fluorescence kinetic; hits give low values; 72,000 compounds, 0.48% hits; Ubiquitin carboxyl-terminal hydrolase BAP1 (Homo sapiens), Q92560; AID 436, 2006;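 active = activity remaining at or below 50% of control, provided the compound also passes the data quality filters; inactive = the rest, including low values that fail the filters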;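 note: 100% = DMSO wells rate and 0% = substrate alone blank rate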
CatS inh – inhibitors of human cathepsin S, biochemical, compound mixtures | recombinant cathepsin S, AMC dipeptide fluorescence, pooled mixtures | inhibition, %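 (tested at 5 µM per compound within 10-compound mixtures)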 | 62,000 compounds, 0.06% hits | AID 501, 2006; in the data active = inhibition above about 32%, passing the limit was not always enough; inconclusive = no clear call, values can overlap the other calls;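 note: 0% = enzyme without compound and 100% = blank without enzyme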
Target sequence (P25774 115-331 limits assumed): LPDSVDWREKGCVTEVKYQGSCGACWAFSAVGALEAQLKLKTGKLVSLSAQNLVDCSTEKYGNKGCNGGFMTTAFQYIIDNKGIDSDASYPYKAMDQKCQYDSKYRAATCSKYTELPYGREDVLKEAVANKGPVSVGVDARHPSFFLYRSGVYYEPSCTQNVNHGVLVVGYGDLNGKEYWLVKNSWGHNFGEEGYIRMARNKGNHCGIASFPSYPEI
BAP1 inh conf – BAP1 deubiquitinase inhibitors, hit retest, confirmation, orthogonal assay, biochemical, Ub-ethyl ester substrate, HPLC readout; shares compounds with BAP1 inh; purified BAP1, Ub-ethyl ester hydrolysis; hits give low values; % of control activity, % at 20 µM; 310 compounds, 8% hits; AID 753, 2007;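 active = percent of control activity at or below 60%; inconclusive = HPLC trace unusable from injection failure or solvent front hiding peaks; inactive = the rest, plus ubiquitin peak ratio over a set limit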
Active calls of the source: *; i = inactive; ? = inconclusive; . = no result shown; + = active, no number. Hits are enriched below; roughly 0.81% of the tested compounds scored in any of these assays.

SMILES	CatL block	CatB mixtures	CatB block	E coli RNAP	BAP1 inh	CatS inh	BAP1 inh conf
O=C(Nc1cccc(-c2nc3ccccc3[nH]2)c1)c1cccc(NC(=O)c2ccco2)c1	31	0	9	9	+	14	135
Cc1cc(C)cc(NC2=NC3(CCCCC3)N=C(N)N2)c1	21	4	-2	7	i	2	.
COc1ccccc1C(=O)Oc1cc(N)n(S(=O)(=O)c2ccc(C)cc2)n1	-4	18	12	13	i	-5	.
Cc1ccc(SCc2c(C#N)c3ccccc3n2C)cc1	-8	3	2	7	i	15	.
COc1ccc2cc(CN(CCc3ccccc3)Cc3nnnn3Cc3ccco3)c(=O)[nH]c2c1	5	6	-3	7	.	1	.
CCN(CC)S(=O)(=O)c1ccc2oc(C(=O)Nc3ccc(OC)cc3OC)c(C)c2c1	-8	7	-5	1	.	-4	.
CC1=C(C(=O)OCCc2ccccc2)C(c2cc3c(cc2[N+](=O)[O-])OCO3)C2=C(CC(c3ccccc3)CC2=O)N1 (stereo not drawn)	.	.	.	.	i	.	.
COc1ccc(OC)c(NC(=O)c2cc3n(n2)C(C(F)(F)F)CC(c2ccc4c(c2)OCO4)N3)c1 (stereo not drawn)	-6	2	2	2	+	-5	102
COc1ccc(-c2noc(-c3ccccc3F)n2)cc1	.	0	-1	5	i	0	.
COc1cccc(Nc2nc(Cl)ccc2[N+](=O)[O-])c1	.	.	.	.	i	.	.
CCOC(=O)c1[nH]c(CSc2nnnn2-c2ccccc2C)c(C(=O)OCC)c1C	.	4	1	7	+	-2	93
CCOc1cc(C(=O)O)cc(Cl)c1OCC#N	6	1	2	4	+	-9	104
CN(C)c1ccc(NC(=O)CSc2nc3ccccc3c(=O)n2C2CCCCC2)cc1	.	-4	2	3	+	8	57*
COc1ccc(-c2nnc(SCC(=O)Nc3ccccc3OC)o2)cc1	-4	0	0	-3	i	-3	.
Cc1ccc(N2C(=O)[C@@H]3[C@H](C2=O)C2c4ccccc4C=CN2[C@@H]3C(=O)c2ccco2)c(C)c1 (stereo partly drawn)	-2	5	7	9	+	17	118
Cc1ccc(-c2cc(C(=O)OCC(=O)Nc3cc(C)on3)c3ccccc3n2)c(C)c1	-9	-6	0	-2	+	-4	90
CCOC(=O)c1sc(NC(=O)c2cc(-c3ccc(OC)c(OC)c3)nc3ccccc23)nc1C	.	.	.	.	i	.	.
CN(CC(=O)N1CCN(c2ccc(F)cc2)CC1)S(=O)(=O)c1ccc(F)cc1	2	0	-1	4	+	9	137
CC(C)OC(=O)c1c(NC(=O)CCn2nnc3ccccc32)sc2c1CCCC2	20	0	-3	3	+	7	89
CCn1c2ccccc2c2cc(NC(=O)CSc3nnc(C4CC4)n3Cc3ccco3)ccc21	0	0	3	5	+	-10	100
CCOC(=O)c1c(NC(C)=O)sc2c1CCC(C=NC(C)(C)C)=C2Sc1ccccc1	.	.	.	.	i	.	.
O=C(NCc1ccco1)c1cc2n(n1)C(C(F)(F)F)CC(c1ccc(Br)cc1)N2 (stereo not drawn)	4	0	2	10	+	-5	?
CCOc1ccccc1OCCn1nnc2ccccc21	-3	-4	-5	6	+	-29	105
CCCSc1nc2c(cnn2-c2ccc(F)cc2)c(=O)[nH]1	.	-5	-2	6	i	6	.
CC1(C)Cc2c(C#N)c(SCc3ccccc3)nc(N3CCOCC3)c2CO1	5	6	3	8	+	0	121
SMILES	CatL block	CatB mixtures	CatB block	E coli RNAP	BAP1 inh	CatS inh	BAP1 inh conf
Cc1cccc2cc(CN(Cc3ccc(F)cc3)Cc3nnnn3C3CCCC3)c(=O)[nH]c12	-12	3	-3	-4	i	-7	.
Cc1cc(C)c2[nH]c(=O)c(CN(Cc3ccc4c(c3)OCO4)Cc3nnnn3C3CCCC3)cc2c1	6	2	5	7	+	-2	112
COc1ccc(C)cc1NC(=O)CN1CCN(S(=O)(=O)c2ccc(C(C)C)cc2)CC1	14	3	6	9	+	15	111
Nc1nc(-c2cccnc2)nn1C(=O)CCc1ccccc1	.	.	.	.	i	.	.
C=CCn1c(COc2cccc(C)c2)nnc1SCC(=O)NC(=O)NCc1ccco1	8	4	-1	3	+	1	137
O=[N+]([O-])c1cccc(C=Nc2ccc(S(=O)(=O)c3ccc(N=Cc4cccc([N+](=O)[O-])c4)cc3)cc2)c1	.	.	.	.	i	.	.
COc1cc2c(C#N)c(N3CCN(c4ccccc4OC)CC3)nc(N)c2c(N)n1	-225	5	0	-8	.	0	.
Cc1ccc([N+](=O)[O-])cc1NC(=O)c1cccc(C(=O)Nc2cc([N+](=O)[O-])ccc2C)n1	.	.	.	.	i	.	.
O=C(COC(=O)c1ccc(N2C(=O)C3C4CCC(C4)C3C2=O)cc1)c1ccc([N+](=O)[O-])cc1 (stereo not drawn)	.	.	.	.	i	.	.
CC1=CC(C)(C)Nc2ccc(C)cc21	0	0	6	5	.	3	.
CC(C)c1cc(Nc2cccc(O)c2)cc(C(C)C)c1O	-2	5	-4	4	+	2	82
CSc1ccc(C2C(C#N)=C(N)Oc3c2ccc(=O)c2c(C)oc(C)c32)cc1 (stereo not drawn)	12	-6	4	4	+	11	118
O=C(O)C1Cc2c([nH]c3ccccc23)C(c2ccccc2O)N1 (stereo not drawn)	.	.	.	.	i	.	.
Cc1ccc(-c2nc3ccccc3[nH]2)cc1NC(=O)c1ccco1	6	-1	-1	3	i	1	.
C=CCn1c(COc2ccc(F)cc2)nnc1SCC(=O)NC(=O)NCc1ccco1	7	6	0	10	i	-5	.
O=C(c1ccco1)[C@@H]1[C@@H]2C(=O)N(c3ccccc3)C(=O)[C@@H]2C2c3ccccc3C=CN21 (stereo partly drawn)	1	5	4	-4	+	7	?

Screening data from PubChem.
